Values joined by “and” are separate entries in the source; they are usually repeats but may differ in a detail not shown here. Identical values can stand only once. Records with an inconclusive call do not appear. Some compounds were tested as several samples or in several runs, with calls that do not always agree. Active and inactive are the calls of the source. Calls follow the shape of the dose curve; as a rule, active = well fitted curve in the direction sought with a large enough effect; inconclusive = small, poorly fitted or top-dose-only effect, or another doubt; inactive = no such curve, though single readings can be large; an effect the other way counts as inactive or inconclusive.

Experiment [1] deals with MCC-13. Put plainly: qHTS assay to identify novel small-molecules to repurpose for Merkel cell carcinoma treatment (AID 1296009). Also: nearly all actives have a fitted effect of over 60% in size. Particulars: MCC and control cell lines, CellTiter-Glo viability, 72 h; series mostly up to 46 µM. The method in brief:
(§1)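 qHTS format: cells treated with library compounds in DMSO across 8 (NPC) or 11 (MIPE) concentrations. Readout after 72 hr at 37 degree celsius was CellTiter-Glo luminescence.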
For orientation: In qHTS, concentration-response curves come from the screen itself.

For experiment [2], the system named is MCC-26. The experiment is described as above. Particulars: MCC and control cell lines, CellTiter-Glo viability, 72 h; series mostly up to 46 µM. The method in brief:
as §1
On the technique in general: In ATP-based viability assays light output follows the ATP content of the culture.

Experiment [3] concerns MKL-1. The description is as above. Particulars: MCC and control cell lines, CellTiter-Glo viability, 72 h; series mostly up to 46 µM. The method in brief:
as §1

The subject of experiment [4] is MKL-2. The description is as above. Conditions: MCC and control cell lines, CellTiter-Glo viability, 72 h; series mostly up to 46 µM. The method in brief: as §1
Experiment [5] relates to UISO. The description is as above. Conditions: MCC and control cell lines, CellTiter-Glo viability, 72 h; series mostly up to 46 µM. The method in brief:
as §1

Experiment [6] has as its system WaGa. The experiment is described as above. Particulars: MCC and control cell lines, CellTiter-Glo viability, 72 h; series mostly up to 46 µM. The method in brief:
as §1

In experiment [7] the test system is C33A. Put plainly: Primary qHTS to identify gynecologic anti-cancer compounds using libraries of approved drugs and bioactive compounds (AID 1345084). Also: nearly all actives have a fitted effect of over 55% in size. Conditions: Gynecologic cancer cell panel viability, ATPlite luminescence, 48 h; series mostly up to 57.5 µM. The method in brief:
(§2)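 48 h compound exposure at 37 C, 5% CO2; five-point qHTS. ATPlite luminescence readout of cell ATP.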

Experiment [8] relates to CASKI. The experiment is described as above. Particulars: Gynecologic cancer cell panel viability, ATPlite luminescence, 48 h; series mostly up to 57.5 µM. The method in brief:
as §2

The subject of experiment [9] is CAOV3. Described as above. Particulars: Gynecologic cancer cell panel viability, ATPlite luminescence, 48 h; series mostly up to 57.5 µM. The method in brief:
as §2

The test system of experiment [10] is NIH3T3. Put plainly: qHTS assay to identify novel small-molecules to repurpose for Merkel cell carcinoma treatment (AID 1296009). Also: nearly all actives have a fitted effect of over 60% in size. Conditions: MCC and control cell lines, CellTiter-Glo viability, 72 h; at 44.8 µM (top of the series) unless noted. The method in brief: as §1
Potency is read from the fitted curve at half-maximal effect.

As to `O=P(O)(O)C(O)(Cn1ccnc1)P(=O)(O)O`, the Potency result in experiment [1], in experiment [2], in experiment [3], in experiment [4], in experiment [5] and in [6] was “inactive” in each case.
For `CC1(C)C(=O)N(CCN2CCC(C(=O)c3ccc(F)cc3)CC2)c2ccccc21`, the Potency result in [1], in [2], in experiment [3], in [4], in [5] and in experiment [6] was “inactive” each time.
In the case of `S=c1nc[nH]c2nc[nH]c12`, the Potency in experiment [1] is 2.99 µM (active) and 11.8 µM (active); in experiment [5], 4.18 µM (active); in experiment [6], 1.19 µM (active) and 2.96 µM (active); in experiment [7], 10 µM (active); in experiment [8], 2.51 µM (active). In addition, the Potency entry in experiment [2], in [3] and in experiment [4] was “inactive” each time.
Consider `CN(C)CCc1c[nH]c2ccc(Cn3cncn3)cc12`, for which the Potency result in experiment [1], in experiment [2], in experiment [3], in experiment [4], in [5] and in [6] was “inactive” throughout.
As for `O=C(c1ccccc1)c1ccc2n1CCC2C(=O)O` (centres undefined), the Potency result in [1], in experiment [2], in [3], in [4], in experiment [5] and in experiment [6] was “inactive” throughout. Further, the Potency entry in experiment [7], in [9] and in experiment [8] was “inactive” throughout.
As to `NS(=O)(=O)c1cc(C(=O)O)c(NCc2ccco2)cc1Cl`, the Potency result in experiment [1], in experiment [2], in experiment [3], in experiment [4], in [5] and in [6] was “inactive” in each case. Further, the Potency entry in experiment [7] and in experiment [8] was “inactive” in each case.
For the molecule `O=c1oc2cc(O)ccc2s1`, the Potency entry in experiment [1], in [2], in experiment [3], in [4], in experiment [5] and in [6] was “inactive” in each case.
With `Clc1ccc(C(Cn2ccnc2)OCc2ccsc2Cl)c(Cl)c1` (centres undefined), the Potency entry in experiment [1], in experiment [2], in experiment [3], in experiment [4], in experiment [6] and in [7] was “inactive” in each case. Further, the Potency result in experiment [9] and in experiment [8] was “inactive” each time. Besides, in [5], the Potency is 21.1 µM (active).
As for `O=c1c(O)c(-c2ccc(O)cc2O)oc2cc(O)cc(O)c12`, the Potency entry in experiment [1], in experiment [2], in [3], in [4], in experiment [5] and in experiment [6] was “inactive” throughout.
In the case of `Cc1ccc(C)c(OCCCC(C)(C)C(=O)O)c1`, the Potency entry in [1], in [2], in [3], in [4], in experiment [5] and in experiment [6] was “inactive” each time. Moreover, the Potency entry in experiment [7] and in experiment [8] was “inactive” throughout.
On to `Cc1ccc(C(=O)c2cc(O)c(O)c([N+](=O)[O-])c2)cc1`, for which the Potency entry in [1], in [2], in experiment [3], in experiment [5], in [6] and in [7] was “inactive” each time. Further, the Potency entry in experiment [8] is “inactive”.
On to `CCOc1cc(CC(=O)N[C@@H](CC(C)C)c2ccccc2N2CCCCC2)ccc1C(=O)O`, for which the Potency entry in experiment [1], in [3], in [4], in experiment [5] and in [6] was “inactive” throughout.
Take `COC1=C(OC)C(=O)C(CCCCCCCCCCO)=C(C)C1=O`: the Potency result in experiment [1], in [2], in [9] and in [8] was “inactive” each time. In experiment [3], the Potency was 15 µM (active). Further, the result in [10] was inactive.
In the case of `Nc1cccc2c1CN(C1CCC(=O)NC1=O)C2=O` (centres undefined), the Potency entry in [1], in experiment [2], in experiment [3], in [4], in experiment [5] and in experiment [7] was “inactive” throughout. Further, the Potency entry in experiment [9] and in experiment [8] was “inactive” in each case.
Consider `O=C(NCCO[N+](=O)[O-])c1cccnc1`, for which the Potency result in experiment [1], in experiment [3], in experiment [4], in experiment [5], in experiment [6] and in experiment [7] was “inactive” in each case. The Potency result in experiment [9] and in [8] was “inactive” each time. Besides, in experiment [10], the result was inactive.
As to `CC1=C(C)C(=O)C(C(CCCCCC(=O)O)c2ccccc2)=C(C)C1=O` (centres undefined), the Potency result in experiment [1], in experiment [3], in experiment [5], in experiment [6], in experiment [7] and in experiment [9] was “inactive” throughout. Moreover, the Potency result in experiment [8] is “inactive”. The Potency in experiment [4] was 23.7 µM (active) and inactive. For the same molecule, in [10], the call was inactive.
In the case of `O=C(CCc1ccc(O)cc1)c1c(O)cc(O)cc1O`, in experiment [1], the Potency result is “inactive”. Also, the Potency in [3] is 9.35 µM (active); in [4] it was 4.69 µM (active); in experiment [6], 5.9 µM (active). In addition, the molecule was classed as inactive in experiment [10].
Consider `CCCCCCCCOc1ccccc1C(=O)Nc1ccc(C(=O)OCC[N+](C)(CC)CC)cc1`, for which the Potency result in experiment [1], in experiment [2] and in experiment [7] was “inactive” each time. For the same molecule, the Potency in experiment [4] is 16.6 µM (active) and 5.96 µM (active); in experiment [5], 15 µM (active); in experiment [6], 29.9 µM (active).
Regarding `CC1(C)CCC(C)(C)c2cc(NC(=O)c3ccc(C(=O)O)cc3)ccc21`, the Potency entry in [1], in experiment [2], in experiment [3], in experiment [5], in [6] and in experiment [7] was “inactive” in each case. Moreover, the Potency entry in [9] and in experiment [8] was “inactive” throughout. The outcome in experiment [10] was inactive.
Turning to `Clc1ccc(C(Cn2ccnc2)OCc2c(Cl)cccc2Cl)c(Cl)c1` (centres undefined), the Potency result in [1], in experiment [3], in experiment [4], in experiment [7], in experiment [9] and in [8] was “inactive” each time. Also, the call in experiment [10] was inactive. Further, the Potency in [6] is 23.7 µM (active) and inactive.
Regarding `O=C1c2c(O)cc(O)cc2OC(c2ccc(O)c(O)c2)C1O` (centres undefined), the Potency entry in [1], in experiment [3], in experiment [4], in [5] and in experiment [6] was “inactive” throughout.
In the case of `Cc1cc(=O)oc2cc(O)ccc12`, the Potency result in [1], in experiment [2], in experiment [3], in experiment [4], in experiment [5] and in [6] was “inactive” each time. For the same molecule, the Potency entry in experiment [7] and in experiment [8] was “inactive” each time.
As for `CCN(CC)CCOc1ccc(Nc2ncc3cc(-c4c(Cl)cccc4Cl)c(=O)n(C)c3n2)cc1`, the Potency was 2.64 µM (active) in [1]; 1.32 µM (active) in [3]; 5.26 µM (active) in [4]; 5.26 µM (active) in [5]; 2.96 µM (active) in experiment [6].
For `CC(C)[C@H](N)C(=O)OCCOCn1cnc2c(=O)[nH]c(N)nc21`, the Potency result in experiment [1], in experiment [3], in experiment [4], in [5], in experiment [6] and in [7] was “inactive” in each case. Further, the Potency entry in experiment [9] and in [8] was “inactive” each time. In [10], the molecule was classed as inactive.
Take `O=C(OC1C[C@H]2CC[C@@H](C1)[N+]21CCCC1)C(O)(c1ccccc1)c1ccccc1` (some centres undefined): the Potency result in experiment [1], in [2], in experiment [3], in experiment [4], in [5] and in [6] was “inactive” each time. The Potency result in experiment [7] and in experiment [8] was “inactive” in each case.
Regarding `NC(=NCc1ccccc1)NC(=O)c1nc(Cl)c(N)nc1N`, the Potency result in experiment [1], in [2], in experiment [3], in [5] and in experiment [6] was “inactive” each time.
Turning to `Oc1ccc(-c2nc(-c3ccc(F)cc3)c(-c3ccncc3)[nH]2)cc1`, the Potency result in [1], in experiment [2] and in experiment [5] was “inactive” in each case. For the same molecule, the Potency in experiment [4] was 20.9 µM (active). In addition, the outcome in [10] was inactive.
